In PubChem BioAssay (NCI):
Compounds without any hit were thinned out: in the full panel of roughly 79,000, 15% have a hit. Unmarked numbers belong to inactive results. The source made the active and inactive calls. No stated cut-off is given here; in the data, active means growth inhibition above about 70%; inactive means the rest.

Legend:
[1] = NCI Yeast Anticancer Drug Screen. Data for the rad50 strain (AID 155);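 further: 0% = growth of vehicle-only cultures of the same strain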; details: S. cerevisiae rad50 strain growth inhibition; at 50.0 µM; stronger effect = higher value
Method in brief: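 Relative growth inhibition (compound vs vehicle) was measured in yeast with a defined repair-gene alteration.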

[2] = NCI Yeast Anticancer Drug Screen. Data for the mec2-1 strain (AID 157); details: S. cerevisiae mec2-1 strain, at 50.0 µM, stronger effect = higher value
Method in brief: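 Vehicle-treated cultures served as reference for growth inhibition of compound-exposed mec2-1 yeast.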

[3] = NCI Yeast Anticancer Drug Screen. Data for the sgs1 mgt1 strain (AID 161);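 further: 0% = growth of cultures given vehicle only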; details: S. cerevisiae sgs1 mgt1 strain, at 50.0 µM, stronger effect = higher value
Method in brief: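 Test agents were incubated with a DNA-repair-mutant yeast strain. Growth was then read and compared against vehicle-treated controls.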

[4] = NCI Yeast Anticancer Drug Screen. Data for the cln2 rad14 strain (AID 165);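 further: 0% = growth equal to vehicle treated cultures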; details: S. cerevisiae cln2 rad14 strain, at 50.0 µM, stronger effect = higher value
Method in brief: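 Each compound was tested on cln2 rad14 yeast. Inhibition of growth was calculated against vehicle-exposed controls.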

[5] = NCI Yeast Anticancer Drug Screen. Data for the bub3 strain (AID 167); details: S. cerevisiae bub3 mutant strain, at 50.0 µM, stronger effect = higher value
Method in brief: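 Screening used yeast with an engineered genetic alteration affecting cell cycle control. Compound-exposed cultures were compared with vehicle cultures, and reduced growth was taken as inhibition.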

[6] = NCI Yeast Anticancer Drug Screen. Data for the mlh1 rad18 strain (AID 175); details: S. cerevisiae mlh1 rad18 strain growth inhibition; at 50.0 µM; stronger effect = higher value
Method in brief: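 Vehicle-treated cultures served as the reference for growth inhibition in a yeast strain carrying DNA damage repair alterations exposed to each compound.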

Compound	growth inhibition [1]	growth inhibition [2] [%]	growth inhibition [3]	growth inhibition [4] [%]	growth inhibition [5]	growth inhibition [6]
O=C(O)c1cc(Br)sc1Br	8.75%	-12.4	-8.8%	0.7	-9.6%	-15.1%
COCn1c(C(=O)c2ccc(OC)cc2)cc2ccccc21	7.45%	11.8	-3.9%	-11.5	16.1%	23.4%
O=C(O)CC1SC2(C(=O)N(Cc3ccccc3)c3ccccc32)N(c2ccccc2)C1=O (stereo not given)	45.4%	29.8	32.5%	-8.55	8.55%	53%
O=C(NNC(=S)Nc1cccc(Cl)c1)c1ccncc1	21.8%	6.5	26.6%	9.45	19.9%	-9.55%
COC(=O)C(C)(N)Cc1ccc(O)c(C)c1 (stereo not given)	3.6%	10.8	0.5%	-10.3	-4.05%	-9.9%
CC1(C)CC2(C)NCCN2C(=S)N1 (stereo not given)	3.25%	2.3	15.8%	12.2	-5.45%	-7.8%
O=C(c1ccc2ccccc2c1)C(Cl)C(Cl)c1ccccc1 (stereo not given)	-13.2%	10.8	-1.55%	-15.8	53.1%	-6.15%
CN(C)CCCNc1ccc2ncn3c4ccc(O)cc4c(=O)c1c23	-4.45%	-3.9	-14.3%	-15.3	0.5%	7.9%
CC1CCC(NC(=O)NCCCl)c2ccccc21 (stereo not given)	-7.05%	-1.3	-1.8%	-23.8	-14.2%	-6.65%
CC1CCOC(c2ccc(O)cc2)O1 (stereo not given)	-4.05%	-13.1	-4.65%	-29.3	-14.4%	-3.75%
COc1ccc2c(c1)c(=O)c1c(NCCCN(C)C)ccc3ncn2c31	34.6%	-5.35	15.8%	-1.7	-9.6%	9.3%
Cc1c(CN(C)C)ccc2ccccc12	-6%	-6.05	3.95%	-34.4	0.6%	-8.95%
N#CCCN(CCC#N)C(=O)Nc1cccc2ccccc12	10.2%	-9.15	5.7%	12.8	-2.25%	-16.5%
CC(=O)OCC1OC(n2c(S)c(C#N)c(-c3ccccc3)c(C#N)c2=O)C(OC(C)=O)C(OC(C)=O)C1OC(C)=O (stereo not given)	22.1%	8.45	-17.3%	-7.4	-21.2%	-37.1%
O=C1NC(c2cccc3c2OCO3)N=C2Oc3ccccc3C=C12 (stereo not given)	9.95%	1.95	9.45%	7.8	-4.05%	-10.6%
CO/N=C(\C([O-])=N\[n+]1cnn(CC(=O)OC(C)(C)C)c1)c1csc(NC(c2ccccc2)(c2ccccc2)c2ccccc2)n1	39.5%	0.75	11.1%	8.3	15.3%	-10.1%
COCCCn1c(-c2ccc(Cl)cc2)nn2c(=O)c3ccccc3nc2c1=O	20%	-1.75	17.2%	10.2	13.4%	7.45%
COC1OC(COS(C)(=O)=O)C(OS(C)(=O)=O)C(OS(C)(=O)=O)C1OS(C)(=O)=O (stereo not given)	-2.8%	-7.05	-26.4%	-67	1.4%	10.3%
CCN(Cc1cccc(S(=O)(=O)O)c1)c1ccc(C(=C2C=CC(=[N+](CC)Cc3cccc(S(=O)(=O)O)c3)C=C2)c2ccc(O)cc2S(=O)(=O)O)cc1	-115%	-127	-71.2%	-110	-136%	-137%
Cc1[nH]c(=O)cc(C(=O)O)c1CN	7.15%	-8.75	3.7%	-59.2	-7.25%	-3.45%

Compound	growth inhibition [1]	growth inhibition [2] [%]	growth inhibition [3]	growth inhibition [4] [%]	growth inhibition [5]	growth inhibition [6]
C=C(C(=O)O)C1CC[C@@]2(C)CCC[C@@](C)(O)C2C1 (stereo not given in full)	21.1%	-5.8	-7.75%	10.8	-3.35%	25.6%
N#C[C@H]1CC2C=CC1C2 (stereo not given in full)	12.2%	-20	0.7%	8.2	0.8%	15.7%
CC(C)(C)NC(=O)NCc1ccc(Cl)c(Cl)c1	2.95%	27.4	17.8%	-6.05	-5.05%	21.6%
OCCCCCCN=Cc1ccccc1O.OCCCCCCN=Cc1ccccc1O.[Cu]	47.9%	-1.2	72.2% (active)	-48.2	4.25%	14.8%
N#CC12CC3(CCC1CCC1(C2)OCCO1)OCCO3 (stereo not given)	-13.8%	2.65	-3.9%	-6.65	4.3%	-1%
Cc1cc(N(CCCCl)CCCCl)ccc1C=Nc1cc(Br)c(O)c(Br)c1	81% (active)	52.4	93.5% (active)	52.5	76.3% (active)	84.9% (active)
CC(C)C(O)(C(=O)OCC1=CC[N+]2(C)CCC(O)C12)C(C)O (stereo not given)	27.6%	-15.3	11.4%	-21.4	-3.2%	1.95%
CN(C)CCC(c1ccccc1)C(CO)c1ccccc1 (stereo not given)	-24.6%	8.75	9.9%	7.65	-2.1%	12.7%
C=CCOCn1ccc(NC(=O)c2ccccc2)nc1=O	-58%	-57.1	-37%	-3.15	-8.4%	-22.3%
CN(CC(=O)c1ccc(Cl)cc1)Cc1ccccc1	-1.45%	-8.8	3.4%	-25.3	0.9%	-3.5%
CCOC(=O)C1=C(C)Oc2cc3c(cc2C1c1ccc(OC)cc1)OCO3 (stereo not given)	3.9%	5.8	23.5%	-39.8	31.4%	6.65%
CCOc1ccc(NC(=O)C(=O)CC(=O)c2sc(NNC(C)=O)nc2C)cc1	-21.1%	2.95	17.5%	14.4	5.4%	-8%
COc1ccc(C(=CC2=CC(=O)C3=C(CCCC3)C2=O)c2ccc(OC)cc2)cc1	19.8%	-4.25	-4.6%	-3.7	0.55%	7.2%
O=C(Nc1cc(NC(=O)n2nnc3ccccc32)c(Br)cc1Br)n1nnc2ccccc21	51.4%	25	27.2%	24.2	2.15%	27.8%
COc1cc(C(=O)O)cc(OC)n1	10.8%	4.15	-6.6%	-36.4	-16.9%	8.25%
C/C=C/C=C/C(=O)OCC	31.8%	-2.25	-16.4%	-2.4	15.2%	14.3%
N#CCCSC(=S)C1CCCCC1=N (stereo not given)	-5.3%	0.8	12.8%	-112	-24.9%	-2.25%
S=c1[nH]c2ccccc2n1CCc1ccncc1	-6.8%	-15.1	22.2%	-1.5	1.05%	3.5%
CC(O)(c1cccc(OCc2ccccc2)c1)c1ccccn1 (stereo not given)	12.3%	0.05	5.7%	-11.4	-6.15%	-7.8%
CC1CC(C)OC(C)(Cc2ccccc2)O1 (stereo not given)	23.8%	20.4	25.6%	-19.9	-2.15%	-13.9%
